Assay results as given in PubChem BioAssay (NCI).
Compounds without any hit were thinned out: in the full panel of roughly 83,000, 20% have a hit.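 Testing used 96-well plates and a 48-hour single-concentration exposure. Example: -40 means 40% of the starting cells died.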 Calls of active or inactive are those of the source.

What follows are molecules tested on SR leukemia (assay: NCI-60 one-dose screen, 48 h (100 = growth as untreated, 0 = no growth, -100 = all killed)). Settings: 10 µM unless noted.
Method: Growth inhibition of the SR human tumor cell line is measured as a screen for anti-cancer activity. Cells are grown in 96 well plates and exposed to the test compound for 48 hours. Compounds are tested at a single concentration, which is 10^-5 M for most compounds. The reported endpoint is percent growth (GI% or GIPRCNT), where numbers from 0 - 100% represent growth inhibition, and numbers from -100% - 0 represent cell death. For example, a value of 40 represents 60% growth inhibition. A value of 0 means no net growth occurred over the course of the experiment. A value of -40 indicates 40% of cells at the beginning of the experiment died by the end of the experiment. A value of -100 means all cells are dead at the end of the experiment.
NCI-60 Human Tumor Cell Lines Screen was performed using the standard one-dose NCI protocol, which is described in more detail at https://dtp.cancer.gov/discovery_development/nci-60/default.htm.
Compounds with GIPRCNT values below 10 were considered active. Activity score was based on GIPRCNT using the following formula: […]
Score is 0 for GIPRCNT values of 100 or above, 50 for GIPRCNT values of 0, and 100 for GIPRCNT values of -100.

Question: `CCc1ccc(C(=Nc2ccc(N(C)C(=O)CN3CCN(C)CC3)cc2)c2c(O)[nH]c3ccc(C(=O)OC)cc23)cc1` was tested. Which growth did it give?
Answer: Its growth is -27.7% (active).

Question: How did the growth turn out when `CC1=NN(c2cccc(Cl)c2)C(=O)/C1=C\c1cn(-c2nc(N3CCOCC3)nc(N3CCOCC3)n2)c2ccccc12` was run?
Answer: Its growth is 100% (inactive).

Question: With `O=C(Nc1ccc(-n2cc(-c3ccncc3)c(-c3ccc(Cl)c(O)c3)n2)cc1)Nc1ccc(Cl)c(C(F)(F)F)c1` as the molecule, how does the growth read?
Answer: Its growth is -10.6% (active).

Question: Which growth does the source give for `O=Nc1ccc(O)c2ccccc12` here?
Answer: The growth was 11.5% (inactive).

Question: With `CSC1=Nc2c(c(C)c(-c3ccccc3)n2CCCCl)C2=NC(=O)CN12` as the molecule, how does the growth read?
Answer: The growth was 12.8% (inactive).

Question: `COc1cc(CNC(=O)CCCC/C=C/C(C)C)ccc1OCc1nnc(Nc2ccccc2F)o1` was tested. Which growth did it give?
Answer: The growth was 67.3% (inactive).

Question: `COC(=O)Nc1nc2ccc(C(=O)c3ccccc3N(C)C3COC3)cc2[nH]1` was tested. Which growth did it give?
Answer: The growth was 35.6% (inactive).

Question: For `CC(=O)c1cc(Nc2cc(C)nc(N)n2)cc(C(C)=O)c1`, which growth is on record?
Answer: The growth was 35.8% (inactive).

Question: Which growth does the source give for `COc1cccc(-c2cc(-c3cc4ccccc4oc3=O)nc(N)n2)c1` here?
Answer: The growth was 92.3% (inactive).

Question: With `NC(N)=N/N=C/c1cccc(Br)c1` as the molecule, how does the growth read?
Answer: The growth was 104% (inactive).

Question: With `Cc1[nH]n(C(=S)Nc2nc3cc(Cl)c(F)cc3s2)c(=O)c1N=Nc1ccc(F)c(Cl)c1` as the molecule, how does the growth read?
Answer: Its growth is -45.2% (active).

Question: With `O=C(Oc1ccccc1)c1ccccc1Cl` as the molecule, how does the growth read?
Answer: The growth was 104% (inactive).

Question: Which growth does the source give for `Brc1ccc(-c2nc3ccccc3s2)cc1` here?
Answer: The growth was 86.9% (inactive).

Question: How did the growth turn out when `CC1(C)NC(=S)NC1=O` was run?
Answer: The growth was 93.1% (inactive).

Question: `CN1C(=O)C(=Cc2coc3ccc(Br)cc3c2=O)C(=O)N(C)C1=O` was tested. Which growth did it give?
Answer: The growth was 126% (inactive).

Question: Which growth does the source give for `C/C=C/C/C=C/[C@H](C)C[C@H](O)[C@@H]1C[C@@H]2O[C@H]2/C=C/[C@@H]2OC(C)(C)O[C@H]2/C=C/C[C@H](C)CC(=O)O1` here?
Answer: Its growth is 18.8% (inactive).

Question: With `c1ccc(Nc2ncc3c(n2)-c2cccn2CC3)cc1` as the molecule, how does the growth read?
Answer: The growth was 101% (inactive).

Question: How did the growth turn out when `O=C(/C=C1\C(=O)N(Cc2ccccc2)c2ccccc21)c1ccc(OCCN2CCCCC2)cc1` was run?
Answer: Its growth is -21.6% (active).

Question: For `CCOC(=O)C1C(=O)C(=O)N(C(C)C)C1C(=O)OCC` (stereo not given), which growth is on record?
Answer: Its growth is 108% (inactive).

Question: `CC(=O)CCS(=O)c1ccccc1` (stereo not given) was tested. Which growth did it give?
Answer: The growth was 85.1% (inactive).

Question: Which growth does the source give for `O=C(/C=C/c1c[nH]c2ccccc12)c1cc2ccccc2o1` here?
Answer: Its growth is 41.1% (inactive).

Question: Which growth does the source give for `N=C(N)c1ccc(-c2ccc(-c3ccc(Cl)cc3)s2)s1` here?
Answer: The growth was -30.1% (active).

Question: For `Nc1nc2c(c3cnccc13)C(c1cccc(Cl)c1)Cc1cnccc1-2` (stereo not given), which growth is on record?
Answer: Its growth is 19.5% (inactive).

Question: Which growth does the source give for `CC(C)(C)c1ccc(OCCOC(=O)CBr)cc1` here?
Answer: The growth was 44.7% (inactive).

Question: `CSc1nc(N)n2nccc2n1` was tested. Which growth did it give?
Answer: The growth was 111% (inactive).

Question: How did the growth turn out when `CCCCCCNC(=O)Oc1ccc(/C(=C(/C)Cc2ccc(OC)cc2)c2ccc(OCCN(C)C)cc2)cc1` was run?
Answer: The growth was -22.5% (active).

Question: Which growth does the source give for `CCCCCCCCCCCCCCCCNC(=O)Nc1ccc(C)c(NC(=O)NCCCCCCCCCCCCCCCC)c1` here?
Answer: Its growth is 104% (inactive).

Question: How did the growth turn out when `N#Cc1c2cccnc2c2nnc3cc(Cl)c(Cl)cc3n12` was run?
Answer: Its growth is 5.53% (active).

Question: For `O=C(CCl)c1ccc2c(c1)CCCC2`, which growth is on record?
Answer: Its growth is 7.36% (active).

Question: With `O=CN/N=C/c1ccc(Cl)c([N+](=O)[O-])c1` as the molecule, how does the growth read?
Answer: Its growth is 39.9% (inactive).

Question: `O=C1C=C(OCC=C(C(F)(F)F)C(F)(F)F)c2ccccc2C1=O` was tested. Which growth did it give?
Answer: Its growth is -19.7% (active).

Question: Which growth does the source give for `COc1ccc(-n2nnnc2-c2cn[nH]c2C(F)(F)F)cc1` here?
Answer: The growth was 73.4% (inactive).

Question: For `COc1ccc2c(c1)cn1c3ccc(O)cc3[nH]c(=O)c21`, which growth is on record?
Answer: Its growth is 3.4% (active).

Question: `CCOC(=O)c1c(C)oc2ncnc(Nc3ccc(C(=O)NCCc4ccccc4)cc3)c12` was tested. Which growth did it give?
Answer: The growth was 89.2% (inactive).

Question: `[2H]c1nc(=Nc2cc(NC(=O)C=C)c(N(C)CCN(C)C)cc2OC)[nH]c(-c2cn(C([2H])([2H])[2H])c3ccccc23)c1[2H]` was tested. Which growth did it give?
Answer: The growth was -13.7% (active).

Question: How did the growth turn out when `COC(=O)c1ccc2[nH]c(O)c(C(=Nc3ccc(N(C)C(=O)CN4CCN(C)CC4)cc3)c3ccc4c(c3)OCO4)c2c1` was run?
Answer: Its growth is 0.377% (active).

Question: Which growth does the source give for `COc1ccccc1Nc1nnc(COc2ccc(CNC(=O)CCCC/C=C/C(C)C)cc2OC)o1` here?
Answer: Its growth is 76.1% (inactive).

Question: With `COc1cc(-c2cc3cnccc3c3nc(N)c4ccncc4c23)cc(OC)c1OC` as the molecule, how does the growth read?
Answer: Its growth is 17% (inactive).

Question: Which growth does the source give for `CCCC[N+](C)(N)CCCC` here?
Answer: Its growth is 92.1% (inactive).

Question: `CCOC(=O)NC1=NCC(C)(C)S1` was tested. Which growth did it give?
Answer: The growth was 104% (inactive).
